Source: ChEMBL document CHEMBL3988442, “University of Dundee, Small-Polar-MMV Screening Library” (2021)
For some assays here: Potency and affinity values are given separately.

Columns and labels:
Parameters in all cases: scale not given: direction of the effect not stated beside the values
[1] = biological target: Protein translocase subunit SecA (Escherichia coli (strain K12)) (UniProt P10408); assay: Assay to Identify E. coli SecA ATPase Inhibitors; assay type: functional; conditions: 30 µM
[2] = biological target: T1, Ubiquitin-activating enzyme e1, putative (Leishmania donovani (strain BPK282A1)) (UniProt E9BSI1); assay: Leishmania donovani Ubiquitin Activating Enzyme (LdE1); assay type: functional; conditions: 30 µM
T1 sequence (whole entry): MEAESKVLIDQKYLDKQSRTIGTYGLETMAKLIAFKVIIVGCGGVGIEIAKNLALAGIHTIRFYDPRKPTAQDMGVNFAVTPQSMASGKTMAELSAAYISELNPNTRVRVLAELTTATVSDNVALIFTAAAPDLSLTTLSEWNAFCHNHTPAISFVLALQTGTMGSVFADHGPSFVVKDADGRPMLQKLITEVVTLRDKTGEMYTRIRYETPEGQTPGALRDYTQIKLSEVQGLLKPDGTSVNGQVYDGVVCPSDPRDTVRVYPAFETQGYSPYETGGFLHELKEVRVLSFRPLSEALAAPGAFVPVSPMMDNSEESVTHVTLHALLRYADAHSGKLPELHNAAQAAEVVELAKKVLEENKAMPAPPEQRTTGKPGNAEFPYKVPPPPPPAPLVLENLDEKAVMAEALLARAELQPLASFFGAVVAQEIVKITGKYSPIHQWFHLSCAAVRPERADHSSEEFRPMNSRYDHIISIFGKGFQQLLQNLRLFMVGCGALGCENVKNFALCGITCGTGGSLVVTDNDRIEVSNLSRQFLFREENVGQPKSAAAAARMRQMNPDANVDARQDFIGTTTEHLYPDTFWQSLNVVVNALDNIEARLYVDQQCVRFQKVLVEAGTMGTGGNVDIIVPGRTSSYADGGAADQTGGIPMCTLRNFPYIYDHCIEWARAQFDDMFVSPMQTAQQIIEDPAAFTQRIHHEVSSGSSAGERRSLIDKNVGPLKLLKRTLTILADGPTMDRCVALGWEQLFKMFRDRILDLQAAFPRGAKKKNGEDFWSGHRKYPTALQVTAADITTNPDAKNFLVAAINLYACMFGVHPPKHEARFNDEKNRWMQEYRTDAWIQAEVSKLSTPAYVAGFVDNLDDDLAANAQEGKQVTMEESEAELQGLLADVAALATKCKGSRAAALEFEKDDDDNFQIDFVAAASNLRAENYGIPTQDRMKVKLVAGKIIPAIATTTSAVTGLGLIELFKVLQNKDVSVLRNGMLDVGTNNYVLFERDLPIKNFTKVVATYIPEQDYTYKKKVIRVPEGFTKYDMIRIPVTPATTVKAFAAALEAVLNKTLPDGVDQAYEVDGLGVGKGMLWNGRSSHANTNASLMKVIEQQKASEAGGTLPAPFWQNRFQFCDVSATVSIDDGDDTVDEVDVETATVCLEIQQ

[3] = biological target: AMP-activated protein kinase, AMPK (Homo sapiens) (UniProt P54646+O43741+P54619+Q9UGJ0+Q9Y478+Q13131+Q9UGI9); assay: AMP-dependent Kinase enzyme assay. An in vitro enzyme assay that detects ADP turnover that is directly proportional to AMPK activity. This uses naive AMPK that is activated during the assay with MK-8722; assay type: functional; conditions: 30 µM
[4] = biological target: Sialic acid-binding Ig-like lectin 9 (Homo sapiens) (UniProt Q9Y336); assay: Hs-Siglec9 ALPHAscreen SOP 20170721; conditions: 10 µM
[5] = system: Trypanosoma cruzi; assay: Trypanosoma cruzi phosphomannomutase and mannose-1-phosphate guanylyltransferase assay; assay type: functional; conditions: 10 µM
[6] = biological target: T2, Arginase-2, mitochondrial (Homo sapiens) (UniProt P78540); assay: in vitro enzyme assay to detect the production of urea directly proportional to the activity of Arginase II; assay type: functional; conditions: 33.3 µM; also: in the data most compounds retested in dose-response had high values
T2 sequence (whole entry): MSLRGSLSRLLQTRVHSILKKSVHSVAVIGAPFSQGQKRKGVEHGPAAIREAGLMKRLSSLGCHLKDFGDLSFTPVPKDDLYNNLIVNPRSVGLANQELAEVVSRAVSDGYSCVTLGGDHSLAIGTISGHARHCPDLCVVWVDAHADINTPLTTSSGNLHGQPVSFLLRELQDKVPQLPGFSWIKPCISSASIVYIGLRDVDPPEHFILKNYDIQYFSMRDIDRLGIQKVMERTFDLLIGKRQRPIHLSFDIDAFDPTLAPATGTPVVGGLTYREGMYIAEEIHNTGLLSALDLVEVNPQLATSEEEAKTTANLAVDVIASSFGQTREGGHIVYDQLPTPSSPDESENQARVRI

[7] = biological target: T3, Proteasome subunit beta (Trypanosoma cruzi) (UniProt O96673); assay: Trypanosoma cruzi proteasome chymotrypsin-like activity (TcProtChymo) assay.; also: in the data most compounds retested in dose-response had high values; assay type: functional; conditions: 9.37 µM
T3 sequence (whole entry): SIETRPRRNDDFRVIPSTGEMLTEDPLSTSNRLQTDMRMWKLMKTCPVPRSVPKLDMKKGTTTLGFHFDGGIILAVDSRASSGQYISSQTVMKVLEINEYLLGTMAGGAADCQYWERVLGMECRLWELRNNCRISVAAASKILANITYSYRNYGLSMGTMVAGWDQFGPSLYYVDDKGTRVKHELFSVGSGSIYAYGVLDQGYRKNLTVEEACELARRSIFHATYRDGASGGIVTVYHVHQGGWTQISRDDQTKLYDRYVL

[8] = species: Homo sapiens; assay: To identify inhibition of the IFN signalling (Jak-Stat) pathway via expression of an eGFP reporter gene under the control of an IFN-stimulated response element (ISRE) containing MxA promoter.; assay type: functional; conditions: 30 µM
[9] = biological target: T4, Tyrosyl-tRNA synthetase, putative (Trypanosoma cruzi (strain CL Brener)) (UniProt Q4DSP6); assay: Trypanosoma cruzi tyrosyl tRNA synthetase (TcYRS) _High Tyrosine SOP; assay type: functional; conditions: 30 µM; also: in the data most compounds retested in dose-response had high values
T4 sequence (whole entry): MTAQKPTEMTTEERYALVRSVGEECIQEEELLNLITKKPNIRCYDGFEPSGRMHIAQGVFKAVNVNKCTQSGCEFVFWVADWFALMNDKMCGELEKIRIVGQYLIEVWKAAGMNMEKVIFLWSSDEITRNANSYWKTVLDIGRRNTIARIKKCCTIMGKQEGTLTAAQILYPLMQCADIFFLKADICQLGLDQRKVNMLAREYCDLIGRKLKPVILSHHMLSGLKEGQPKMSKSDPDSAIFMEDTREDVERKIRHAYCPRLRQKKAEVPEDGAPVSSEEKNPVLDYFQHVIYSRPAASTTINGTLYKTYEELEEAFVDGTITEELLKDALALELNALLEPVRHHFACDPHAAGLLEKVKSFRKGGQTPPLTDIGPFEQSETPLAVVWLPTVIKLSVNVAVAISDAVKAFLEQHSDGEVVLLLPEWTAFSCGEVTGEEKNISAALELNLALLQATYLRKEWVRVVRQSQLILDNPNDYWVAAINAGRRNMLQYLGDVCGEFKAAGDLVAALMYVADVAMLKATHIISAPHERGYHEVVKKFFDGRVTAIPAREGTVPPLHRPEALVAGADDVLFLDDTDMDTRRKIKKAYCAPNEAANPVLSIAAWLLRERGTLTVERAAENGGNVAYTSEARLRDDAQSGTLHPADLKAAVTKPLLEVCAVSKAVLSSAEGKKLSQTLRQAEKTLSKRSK

[10] = biological target: T4, Tyrosyl-tRNA synthetase, putative (Trypanosoma cruzi (strain CL Brener)); assay: Trypanosoma cruzi tyrosyl tRNA synthetase (TcYRS) SOP; assay type: functional; conditions: 30 µM
[11] = biological target: Chromo domain-containing protein 1 (Saccharomyces cerevisiae (strain ATCC 204508 / S288c) (Baker's yeast)) (UniProt P32657); assay: ScCHD-1 Enzyme Inhibition Assay; assay type: functional; conditions: 30 µM; also: in the data most compounds retested in dose-response had high values
Chromo domain-containing protein 1 (Saccharomyces cerevisiae (strain ATCC 204508 / S288c) (Baker's yeast)), sequence (P32657 whole entry, the tested form may be a part): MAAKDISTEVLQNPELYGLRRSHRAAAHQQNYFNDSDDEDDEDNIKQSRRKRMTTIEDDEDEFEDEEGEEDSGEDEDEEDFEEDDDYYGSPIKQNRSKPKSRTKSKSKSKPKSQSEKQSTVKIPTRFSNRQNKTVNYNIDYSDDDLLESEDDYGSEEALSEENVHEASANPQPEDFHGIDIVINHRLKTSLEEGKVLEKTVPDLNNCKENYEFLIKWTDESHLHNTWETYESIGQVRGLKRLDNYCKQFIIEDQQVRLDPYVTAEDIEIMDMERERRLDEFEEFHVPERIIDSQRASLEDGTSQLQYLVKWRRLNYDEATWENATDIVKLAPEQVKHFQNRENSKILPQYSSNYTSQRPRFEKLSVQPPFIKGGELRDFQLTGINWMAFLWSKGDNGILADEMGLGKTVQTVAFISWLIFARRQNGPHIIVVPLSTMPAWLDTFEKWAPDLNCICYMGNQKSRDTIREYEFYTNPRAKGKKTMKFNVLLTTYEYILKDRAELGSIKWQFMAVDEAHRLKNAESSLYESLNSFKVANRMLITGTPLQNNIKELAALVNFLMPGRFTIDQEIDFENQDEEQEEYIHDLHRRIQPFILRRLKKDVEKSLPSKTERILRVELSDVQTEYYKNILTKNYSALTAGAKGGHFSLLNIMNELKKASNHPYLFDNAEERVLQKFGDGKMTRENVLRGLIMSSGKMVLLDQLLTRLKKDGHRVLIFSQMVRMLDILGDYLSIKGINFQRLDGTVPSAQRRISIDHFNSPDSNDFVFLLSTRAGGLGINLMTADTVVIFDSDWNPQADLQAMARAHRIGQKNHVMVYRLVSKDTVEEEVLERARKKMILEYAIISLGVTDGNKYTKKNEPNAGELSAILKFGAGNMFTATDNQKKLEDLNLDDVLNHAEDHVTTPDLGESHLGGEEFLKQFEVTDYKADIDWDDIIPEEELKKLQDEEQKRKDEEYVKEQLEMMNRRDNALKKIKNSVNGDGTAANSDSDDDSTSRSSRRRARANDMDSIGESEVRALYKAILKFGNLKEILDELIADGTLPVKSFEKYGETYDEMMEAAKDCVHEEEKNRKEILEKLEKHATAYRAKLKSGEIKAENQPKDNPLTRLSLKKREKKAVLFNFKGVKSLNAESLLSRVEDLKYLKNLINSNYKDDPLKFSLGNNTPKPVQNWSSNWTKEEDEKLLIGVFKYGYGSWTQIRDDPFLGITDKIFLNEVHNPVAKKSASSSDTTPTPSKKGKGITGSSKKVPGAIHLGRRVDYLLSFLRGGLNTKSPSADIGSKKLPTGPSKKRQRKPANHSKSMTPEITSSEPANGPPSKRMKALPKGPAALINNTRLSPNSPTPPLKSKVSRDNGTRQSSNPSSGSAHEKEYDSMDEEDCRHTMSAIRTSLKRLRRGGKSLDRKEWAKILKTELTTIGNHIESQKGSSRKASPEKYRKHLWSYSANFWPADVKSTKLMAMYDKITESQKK

Sialic acid-binding Ig-like lectin 9 (Homo sapiens), sequence (Q9Y336 whole entry): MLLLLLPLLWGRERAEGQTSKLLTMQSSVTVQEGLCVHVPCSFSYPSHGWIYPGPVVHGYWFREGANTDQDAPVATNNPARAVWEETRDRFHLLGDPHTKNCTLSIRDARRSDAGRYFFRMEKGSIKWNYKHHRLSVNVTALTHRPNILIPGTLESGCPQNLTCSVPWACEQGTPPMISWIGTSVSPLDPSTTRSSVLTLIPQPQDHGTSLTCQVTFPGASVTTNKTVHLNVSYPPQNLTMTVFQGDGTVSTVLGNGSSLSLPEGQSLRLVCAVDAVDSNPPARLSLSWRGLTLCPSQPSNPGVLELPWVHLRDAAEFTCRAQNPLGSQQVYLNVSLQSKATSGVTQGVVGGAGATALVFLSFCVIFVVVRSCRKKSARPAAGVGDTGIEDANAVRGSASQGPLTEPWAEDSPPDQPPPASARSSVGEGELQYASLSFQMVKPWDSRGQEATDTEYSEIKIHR
Protein translocase subunit SecA (Escherichia coli (strain K12)), sequence (P10408 whole entry): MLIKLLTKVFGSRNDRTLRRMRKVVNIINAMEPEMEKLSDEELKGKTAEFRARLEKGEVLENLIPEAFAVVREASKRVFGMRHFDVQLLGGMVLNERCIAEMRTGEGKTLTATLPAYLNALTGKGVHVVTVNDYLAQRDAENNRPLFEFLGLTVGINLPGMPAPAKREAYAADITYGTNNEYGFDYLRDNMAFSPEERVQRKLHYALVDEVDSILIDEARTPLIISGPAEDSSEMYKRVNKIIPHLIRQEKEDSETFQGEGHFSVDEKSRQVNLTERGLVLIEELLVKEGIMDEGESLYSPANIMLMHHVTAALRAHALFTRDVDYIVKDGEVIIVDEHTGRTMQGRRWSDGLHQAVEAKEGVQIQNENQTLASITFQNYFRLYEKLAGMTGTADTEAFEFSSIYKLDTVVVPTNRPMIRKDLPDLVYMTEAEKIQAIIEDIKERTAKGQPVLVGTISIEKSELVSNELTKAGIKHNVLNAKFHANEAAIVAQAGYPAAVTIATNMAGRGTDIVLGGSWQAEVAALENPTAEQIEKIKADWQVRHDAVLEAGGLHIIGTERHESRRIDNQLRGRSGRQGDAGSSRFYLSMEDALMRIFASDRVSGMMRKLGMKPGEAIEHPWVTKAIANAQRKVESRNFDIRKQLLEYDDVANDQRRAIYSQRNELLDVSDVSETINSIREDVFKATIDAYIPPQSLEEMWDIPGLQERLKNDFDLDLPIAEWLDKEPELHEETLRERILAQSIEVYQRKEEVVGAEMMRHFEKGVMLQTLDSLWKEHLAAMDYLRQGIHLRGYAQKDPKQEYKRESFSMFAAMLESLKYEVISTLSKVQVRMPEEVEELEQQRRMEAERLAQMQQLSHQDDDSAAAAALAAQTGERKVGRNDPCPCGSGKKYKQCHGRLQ

Structure (SMILES)	Percent Effect [1] [%]	Percent Effect [2] [%]	Percent Effect [3] [%]	Percent Effect [4] [%]	Percent Effect [5] [%]	Percent Effect [6] [%]	Percent Effect [7] [%]	Percent Effect [8] [%]	Percent Effect [9] [%]	Percent Effect [10] [%]	Percent Effect [11] [%]
CCNC(=O)NC(=O)CSC(C)c1c(F)cccc1F (stereo unspecified)	-5.95	2.67	1.21	-3.31	-5.55	-4.17	22.3	10.5	0.546	-1.24	-6.68
CS(=O)(=O)N1CCC(O)(Cn2c(C3CC3)nc3ccccc3c2=O)CC1	-6.42	1.35	8	2.72	-4.35	-0.232	5.77	11.6	-1.07	-3.9	7
Cn1cc(CCNC(=O)NC2CCS(=O)(=O)C2)cn1 (stereo unspecified)	-5.97	-1.39	-3.17	-1.6	-4.57	-0.442	11.8	-0.804	0	5.13	-1.44
CCOc1ccc(NC(=O)CN2CCN(c3nccn3C)CC2)cc1	0.133	10.4	0.177	-1.93	7.79	-3.23	15.5	-6.28	9.52	14.1	-9
CC(CNC(=O)Nc1cn[nH]c1)N1CCc2ccccc2C1 (stereo unspecified)	-4.87	15.6	-4.05	-3.09	-1.67	0.632	14.2	12.5	9.52	21.2	-18
O=C(c1cc(Cl)c2c(c1)OCO2)N1CCN(c2ccccn2)CC1	-2.8	5.48	-6.15	5.68	1.37	3.64	16.1	14.1	7.53	15	-12.5
O=C(Cn1cccnc1=O)NC(Cc1cccs1)c1ccccn1 (stereo unspecified)	-3.91	9.46	6.77	0.0436	2.57	5.8	8.27	15.5	5.38	11.7	-11.5
Cc1cnn(CC2CCCN2Cc2cc(=O)n3cccc(C)c3n2)c1 (stereo unspecified)	-6.14	8.11	-3.73	28.3	6.75	35.5	17.8	-6.92	14	25.9	-5.16
CN(CC(N)=O)S(=O)(=O)c1ccc(F)cc1Cl	-4.21	-5.48	0.145	5.52	-0.794	0.399	6.59	16.6	13.5	21	-3.16
O=C(Nc1ccc(F)cc1)N1C[C@H]2CC[C@@H]1CN(Cc1cccnc1)C2	-3.11	11	4.71	-2.61	-2.15	4.54	13.3	9.03	10.8	20	-5.73
O=C(c1ccc(Cl)cc1)N1CCCn2nnc(Cn3cccn3)c2C1	-2.51	16.2	3.45	15.3	4.2	8.19	16.6	8.78	5.38	16.1	-7.62
CC(c1nc(C2CC2)no1)N1CCN(Cc2ccccc2F)CC1 (stereo unspecified)	-2.5	3.8	3.7	3.98	-0.718	2.8	1.2	-11.4	2.08	7.59	-0.861
O=C1N(c2ccccc2)Cc2nc(=O)[nH]n21	-6.16	9.33	-6.52	1.33	1.38	-3.35	12.2	8.42	4.23	10.3	-10.1
O=C(c1cccc(Cl)c1)N1CC[C@H]2[C@H]1CCN2CC1CCOCC1	-2.38	0	10.3	0.0847	0.197	1.17	9.78	-5.51	4.25	3.85	-5.25
CCOCC1CN(C(=O)c2ccncc2)Cc2nn(C)cc21 (stereo unspecified)	2.34	16	-4.74	2.25	0.193	-51.1	9.23	-2.51	6.25	22.5	-3.97
O=C(NCC1CCOC1)c1csc(-c2cccc(Cl)c2)n1 (stereo unspecified)	-3.12	10.4	3.54	-3.81	-5.24	0.712	8.62	25.1	1.94	14.6	-5.77
